Laboratory results reported in the supplement of paper PMC6555819.

system: RXRa homodimer (NR concentration 180 nM); assay: PBM binding z-score (relative to random genomic background probes); higher = stronger binding; sequences stand for … in GC…GCGATTGACAGCGTAGAATGAAGG
Method in brief: (§1)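 Binding z-scores were set against random background probes. The data came from custom Agilent 4×180K protein-binding microarrays carrying double-stranded probes with 34-nt variable regions, incubated 1 h with ligand-free nuclear receptor dimers. Partner-specific antibodies detected binding, and scanned fluorescence was regression-normalized.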

Q: With CGTGAAAGTTCAAGGTAACGTAACAGAAAGCAGC as the sequence, how does the PBM binding z-score read?
A: 4.04

Q: For CCGACTGGGGCAAAGATTACCATACTCAGTACGA, which PBM binding z-score is on record?
A: -0.0917

Q: With TCTCGGAGGACGCGAAGGTCAGAGCTTTCCAGAG as the sequence, how does the PBM binding z-score read?
A: 1.67

Q: How did the PBM binding z-score turn out when ATATGTAGGTTATCGGGTCAGTCAGTTTGCGCAT was run?
A: 2.44

Q: Which PBM binding z-score does the source give for CATACTAGGTCACGAAAGGTCAAAGTCGAATGAC here?
A: 8.69

Q: With TGAATGAGGTTAAAGATCAGGGAACGTGGCGTCG as the sequence, how does the PBM binding z-score read?
A: 3.81

Q: With GTACCAAGGTCAATAGGTCGTTGATGAGTAGGCG as the sequence, how does the PBM binding z-score read?
A: 5.66

Q: For TGTCAAGGTTCAAAGGTAACGTAAGTATCCACAC, which PBM binding z-score is on record?
A: 6.08

Q: For TCTAGGTGGTCAAAGGTCACACACTCGAAATGCG, which PBM binding z-score is on record?
A: 8.65

Q: ACAGACAGGTGAGGAAGGTAACTCAGGCTATCAT was tested. Which PBM binding z-score did it give?
A: 0.267

Q: With TCGAGTAGGTTAGTCGGGGCACTCAGCCAACATA as the sequence, how does the PBM binding z-score read?
A: 0.249

Q: With CGTCAAATTTCAACTAAGGTAACGTAAAGCACGC as the sequence, how does the PBM binding z-score read?
A: 0.436

Q: With AGTCAAAGTTCATCTAGGTTACGTAAGATATGCT as the sequence, how does the PBM binding z-score read?
A: 5.4

Q: For AGTCAAAGTTCAGGAAGAGGTAACGTAAAGCACG, which PBM binding z-score is on record?
A: 2.93

Q: CAGCCTAGGTTAGGGCCAGTATAGGAGGAACGTT was tested. Which PBM binding z-score did it give?
A: 0.0782

Q: Which PBM binding z-score does the source give for GCGACTGGGGCATCATCAGGTTACCATAACTTAA here?
A: 0.302

Q: TCTTGTAGTTCAATAGAGGTTAAGAAAGTGCGCT was tested. Which PBM binding z-score did it give?
A: 2.15

Q: With TCTTGTAGATCAGCAGTTTAAGAAAGCTGGCCAA as the sequence, how does the PBM binding z-score read?
A: -0.0867

Q: AGAATGAGGTTATTAAGATTAGGGAATTGCGGTC was tested. Which PBM binding z-score did it give?
A: 1.72

Q: Which PBM binding z-score does the source give for TCGAGTAGGTTAGTCGGGGCTTTCAGCCAACATA here?
A: -0.346

Q: With GGCACGAGGGCAAGTTGATAGCAGAGTTTGATGG as the sequence, how does the PBM binding z-score read?
A: 1.17

Q: For ATAGAAAGGTCGTGAGGTGAGTATACAGAAAGGC, which PBM binding z-score is on record?
A: 5.4

Q: TAAATGAGGTTATAAGATCAGGGAACGTTGCAAA was tested. Which PBM binding z-score did it give?
A: 2.24

Q: With TCGAGTACGTTACCAATGGGGCATTCAGCTTTCT as the sequence, how does the PBM binding z-score read?
A: -0.358

Q: For CCGACTGGGGCAAGGTTACCAGAACGCACAGCCA, which PBM binding z-score is on record?
A: 1.07

Q: How did the PBM binding z-score turn out when CCTACTGGGCCAAAGGTCATTAATTCCAATGCTC was run?
A: 6.16

Q: ATATATAGGTTAGCTGGGGTCATTCAGACTAGGC was tested. Which PBM binding z-score did it give?
A: 5.55

Q: Which PBM binding z-score does the source give for ATATGTAGGTTACATCCGGGTCATTCAAGCTATG here?
A: 3.24

Q: How did the PBM binding z-score turn out when CCTACTTGGCCATTCAGAGGTCATTGATCATATG was run?
A: 3.73

Q: With GATACAGGGTCAGCTAGAGGCCAGACTATGGAAA as the sequence, how does the PBM binding z-score read?
A: 4.23

Q: CCTCCTGGGCCAAGGTCATTGATCAGTCAAAGCA was tested. Which PBM binding z-score did it give?
A: 3.1

Q: GCTATTAGTTGCAAGGGCAACCGAATGATTCTCG was tested. Which PBM binding z-score did it give?
A: 0.35

Q: ACTATTAGTTGACTTAGGGCTACCGATACGACGC was tested. Which PBM binding z-score did it give?
A: 0.257

Q: How did the PBM binding z-score turn out when TCATATAGGTAAATGCTAGGTGAAAATCCGATCT was run?
A: 0.795

Q: With TCTAGTTGGTCAAAGGTAACACACTCGAAATGCG as the sequence, how does the PBM binding z-score read?
A: 2.42

Q: How did the PBM binding z-score turn out when AGAACGAGGGCACGCTGAGTTGATAGTAGAGTAG was run?
A: 1.34

Q: How did the PBM binding z-score turn out when ACAGACAGGTGATGAGGGTAACTCAGGCTATCAT was run?
A: 0.588

Q: How did the PBM binding z-score turn out when GCGACTGGGGCATCAGCAGGTTGCCATAACTTAA was run?
A: -0.273

Q: Which PBM binding z-score does the source give for TCAGACAGGTAAAGGTAACTCAGGTACGCAGTCG here?
A: 1.08

Q: How did the PBM binding z-score turn out when ATCGAAAGGTCGACGATGTGAGTATACACCGTTT was run?
A: 4.27

system: THRa:RXRa (NR concentration 90 nM, RXRa partner concentration 90 nM); assay: as above
Method in brief: as §1

Q: With CGTGAAAGTTCAAGGTAACGTAACAGAAAGCAGC as the sequence, how does the PBM binding z-score read?
A: 3.07

Q: With CCGACTGGGGCAAAGATTACCATACTCAGTACGA as the sequence, how does the PBM binding z-score read?
A: -0.407

Q: TCTCGGAGGACGCGAAGGTCAGAGCTTTCCAGAG was tested. Which PBM binding z-score did it give?
A: 1.84

Q: ATATGTAGGTTATCGGGTCAGTCAGTTTGCGCAT was tested. Which PBM binding z-score did it give?
A: 2.68

Q: For CATACTAGGTCACGAAAGGTCAAAGTCGAATGAC, which PBM binding z-score is on record?
A: 5.16

Q: Which PBM binding z-score does the source give for TGAATGAGGTTAAAGATCAGGGAACGTGGCGTCG here?
A: 2.5

Q: GTACCAAGGTCAATAGGTCGTTGATGAGTAGGCG was tested. Which PBM binding z-score did it give?
A: 3.68

Q: TGTCAAGGTTCAAAGGTAACGTAAGTATCCACAC was tested. Which PBM binding z-score did it give?
A: 3.12

Q: How did the PBM binding z-score turn out when TCTAGGTGGTCAAAGGTCACACACTCGAAATGCG was run?
A: 4.41

Q: For ACAGACAGGTGAGGAAGGTAACTCAGGCTATCAT, which PBM binding z-score is on record?
A: 0.957

Q: TCGAGTAGGTTAGTCGGGGCACTCAGCCAACATA was tested. Which PBM binding z-score did it give?
A: 1.35

Q: How did the PBM binding z-score turn out when CGTCAAATTTCAACTAAGGTAACGTAAAGCACGC was run?
A: 2.71

Q: With AGTCAAAGTTCATCTAGGTTACGTAAGATATGCT as the sequence, how does the PBM binding z-score read?
A: 3.45

Q: With AGTCAAAGTTCAGGAAGAGGTAACGTAAAGCACG as the sequence, how does the PBM binding z-score read?
A: 2.91

Q: With CAGCCTAGGTTAGGGCCAGTATAGGAGGAACGTT as the sequence, how does the PBM binding z-score read?
A: -0.0554

Q: For GCGACTGGGGCATCATCAGGTTACCATAACTTAA, which PBM binding z-score is on record?
A: 2.31

Q: For TCTTGTAGTTCAATAGAGGTTAAGAAAGTGCGCT, which PBM binding z-score is on record?
A: 3.61

Q: For TCTTGTAGATCAGCAGTTTAAGAAAGCTGGCCAA, which PBM binding z-score is on record?
A: -0.138

Q: Which PBM binding z-score does the source give for AGAATGAGGTTATTAAGATTAGGGAATTGCGGTC here?
A: 2.05

Q: How did the PBM binding z-score turn out when TCGAGTAGGTTAGTCGGGGCTTTCAGCCAACATA was run?
A: 1.11

Q: How did the PBM binding z-score turn out when GGCACGAGGGCAAGTTGATAGCAGAGTTTGATGG was run?
A: 1.23

Q: Which PBM binding z-score does the source give for ATAGAAAGGTCGTGAGGTGAGTATACAGAAAGGC here?
A: 3.48

Q: Which PBM binding z-score does the source give for TAAATGAGGTTATAAGATCAGGGAACGTTGCAAA here?
A: 1.9

Q: How did the PBM binding z-score turn out when TCGAGTACGTTACCAATGGGGCATTCAGCTTTCT was run?
A: -0.315

Q: With CCGACTGGGGCAAGGTTACCAGAACGCACAGCCA as the sequence, how does the PBM binding z-score read?
A: 1.06

Q: For CCTACTGGGCCAAAGGTCATTAATTCCAATGCTC, which PBM binding z-score is on record?
A: 3.01

Q: How did the PBM binding z-score turn out when ATATATAGGTTAGCTGGGGTCATTCAGACTAGGC was run?
A: 5.15

Q: How did the PBM binding z-score turn out when ATATGTAGGTTACATCCGGGTCATTCAAGCTATG was run?
A: 3.88

Q: How did the PBM binding z-score turn out when CCTACTTGGCCATTCAGAGGTCATTGATCATATG was run?
A: 3.21

Q: GATACAGGGTCAGCTAGAGGCCAGACTATGGAAA was tested. Which PBM binding z-score did it give?
A: 3.1

Q: With CCTCCTGGGCCAAGGTCATTGATCAGTCAAAGCA as the sequence, how does the PBM binding z-score read?
A: 3.43

Q: With GCTATTAGTTGCAAGGGCAACCGAATGATTCTCG as the sequence, how does the PBM binding z-score read?
A: 0.666

Q: ACTATTAGTTGACTTAGGGCTACCGATACGACGC was tested. Which PBM binding z-score did it give?
A: 1.21

Q: Which PBM binding z-score does the source give for TCATATAGGTAAATGCTAGGTGAAAATCCGATCT here?
A: 1.24

Q: TCTAGTTGGTCAAAGGTAACACACTCGAAATGCG was tested. Which PBM binding z-score did it give?
A: 1.46

Q: With AGAACGAGGGCACGCTGAGTTGATAGTAGAGTAG as the sequence, how does the PBM binding z-score read?
A: 1.9

Q: How did the PBM binding z-score turn out when ACAGACAGGTGATGAGGGTAACTCAGGCTATCAT was run?
A: 2.72

Q: GCGACTGGGGCATCAGCAGGTTGCCATAACTTAA was tested. Which PBM binding z-score did it give?
A: -0.00785

Q: How did the PBM binding z-score turn out when TCAGACAGGTAAAGGTAACTCAGGTACGCAGTCG was run?
A: 1.67

Q: How did the PBM binding z-score turn out when ATCGAAAGGTCGACGATGTGAGTATACACCGTTT was run?
A: 1.91
